High-throughput results (PubChem)
RBX1-CUL1 inh: blocks human RBX1-Cullin-1 di-ubiquitin formation; AID 1347404; in vitro K48 di-Ub FRET, acceptor:donor ratio, 45 min; 140,000 compounds, 0.6% hits; inhibition, % at 10 µM; in the data active = inhibition above about 25%
Hits are given with their value. This excerpt belongs to a sample that is enriched for hits.

C=CCNS(=O)(=O)c1ccc(C(=O)N(C)c2ccccc2)cc1 was read as RBX1-CUL1 inh inactive.
`CSc1nc2ccccc2n1CC(=O)c1ccc(Br)cc1` gave RBX1-CUL1 inh inactive.
For CCOC(=O)c1sc(N=CC(C#N)c2nc3ccccc3o2)c(C#N)c1C (centres undefined) the results were RBX1-CUL1 inh inactive.
`CCc1ccc(/C=C2\C(=O)NN(c3ccc(I)cc3)C2=O)cc1` gave RBX1-CUL1 inh inactive.
O=C(Nc1sc2c(c1C(=O)O)CCCCC2)c1ccccc1 was read as RBX1-CUL1 inh inactive.
Cc1cccc(-n2c(SCC(=O)Nc3ccccc3)nc3sc4c(c3c2=O)CCCC4)c1 was read as RBX1-CUL1 inh inactive.
Screening CC12CCC(C(=O)NCCCNC(=O)C34CCC(C)(C(=O)O3)C4(C)C)(OC1=O)C2(C)C returned RBX1-CUL1 inh inactive.
Screening Cc1ccc(-n2nnnc2-c2cnc(-c3cccs3)nc2C(F)(F)F)cc1 returned RBX1-CUL1 inh inactive.
Nc1cc2nsnc2cc1Br was read as RBX1-CUL1 inh 96.4.
For O=C1NN(c2cccc(Cl)c2)C(=O)/C1=C/c1ccc2c(c1)OCO2 the results were RBX1-CUL1 inh inactive.
`O=C(c1nc(-c2ccccc2)n(-c2ccc(Cl)cc2)n1)N1CCOCC1` gave RBX1-CUL1 inh inactive.
Screening CCOC(=O)c1nn(-c2ccc(Cl)cc2)c(-c2ccccc2)c1C#N returned RBX1-CUL1 inh inactive.
CN(Cc1ccccc1)C1(C(=O)N2CC[C@H](O)C2)Cc2ccccc2C1 was read as RBX1-CUL1 inh inactive.
For CC(=O)c1cc(Br)ccc1OC(=O)c1ccc(C)cc1 the results were RBX1-CUL1 inh inactive.
Screening O=[N+]([O-])c1ccc(Sc2nc3ccccc3o2)nc1Sc1nc2ccccc2o1 returned RBX1-CUL1 inh inactive.
Screening CNCc1cccc(OCc2ccccc2Cl)c1 returned RBX1-CUL1 inh inactive.
`Oc1c(Br)cc(C(=C(Cl)Cl)c2cc(Br)c(O)c(Br)c2)cc1Br` gave RBX1-CUL1 inh 66.1.
`O=C1C=C2c3ccccc3-c3ccccc3N2C(=O)C1c1ccccc1` (centres undefined) gave RBX1-CUL1 inh inactive.
Screening NCCNC(=O)c1c(NC(=O)c2ccccc2)sc2c1CCCC2 returned RBX1-CUL1 inh 34.
`O=C(CCCc1ccccc1)Nc1ccnn1C1CCN(C2CCOCC2)CC1` gave RBX1-CUL1 inh inactive.
CCN(CC)Cc1cnc(S(=O)(=O)CC2CCCCC2)n1CCOC was read as RBX1-CUL1 inh inactive.
For COC(=O)c1ccc2c(c1)C1CCCCC1C(=O)N2Cc1ccccc1 (centres undefined) the results were RBX1-CUL1 inh inactive.
Screening O=C1c2ccccc2Sc2ccccc2C1Br (centres undefined) returned RBX1-CUL1 inh inactive.
`CCN1C(=O)S/C(=C/c2ccc(-c3cc(C(=O)O)ccc3C)o2)C1=O` gave RBX1-CUL1 inh inactive.
For CC(=O)C1COC(c2ccccc2)OC1 (centres undefined) the results were RBX1-CUL1 inh inactive.
Screening CCOC(=O)C=CCn1nnn(-c2ccc(Cl)cc2)c1=O returned RBX1-CUL1 inh inactive.
`COc1cccc(C2C3=C(N=c4s/c(=C/c5ccc(O)c(OC)c5)c(=O)n42)c2ccccc2CC3)c1` (centres undefined) gave RBX1-CUL1 inh inactive.
COc1ccc(Cl)cc1N1C(=O)CC(N2CCC(C(N)=O)CC2)C1=O (centres undefined) was read as RBX1-CUL1 inh inactive.
For COc1ccc(S(=O)(=O)Nc2ccc(-c3cn4ccsc4n3)cc2)cc1 the results were RBX1-CUL1 inh 96.7.
`CN(C)c1ccc(/C=C2\C(=O)NN(c3ccccc3)C2=O)cc1Br` gave RBX1-CUL1 inh inactive.
`CCOc1cc(C2C(C(=O)c3cc4ccccc4o3)C(=O)C(=O)N2c2nnc(SCc3ccccc3)s2)ccc1O` (centres undefined) gave RBX1-CUL1 inh 65.
For COc1cc(C)ccc1OCc1nc(C(=O)NC2CCC(O)CC2)co1 (centres undefined) the results were RBX1-CUL1 inh inactive.
Screening CCc1cc2c(=O)c(-c3nc4ccccc4n3C)coc2cc1OC(=O)c1ccc(OC)cc1 returned RBX1-CUL1 inh inactive.
Nc1ncc2c3c1c(=O)c1ccccc1n3CCC2 was read as RBX1-CUL1 inh 50.0.
Screening CCc1noc(C)c1C(=O)N1CCCC(CO)(CCc2ccccc2)C1 (centres undefined) returned RBX1-CUL1 inh inactive.
Screening O=C(Cc1ccccc1Cl)c1ccc(O)c(O)c1O returned RBX1-CUL1 inh 101.
For COc1ccc2c(c1)-c1c(sn(-c3ccc(C)c(Cl)c3)c1=S)C(C)(C)N2 the results were RBX1-CUL1 inh inactive.
CC(C)COc1cccc(-c2cc(C(=O)NC(=S)Nc3cccc(O)c3)c3ccccc3n2)c1 was read as RBX1-CUL1 inh inactive.
`CC(=O)Nc1ccc(NC(=O)COc2cc(Cl)c(Cl)cc2Cl)cc1` gave RBX1-CUL1 inh inactive.
Screening Cc1ccc(/C=c2/sc3n(c2=O)C(c2ccc(C)cc2)C2=C(N=3)c3ccccc3CC2)cc1 (centres undefined) returned RBX1-CUL1 inh inactive.
`O=C1NN(c2ccccc2)C(=O)/C1=C/c1cccc(OCCCOc2ccc(Cl)cc2)c1` gave RBX1-CUL1 inh inactive.
O=C(CSc1ccccc1)NC1CCCC1 was read as RBX1-CUL1 inh inactive.
O=C1C(=O)N(c2nnc(SCc3ccccc3)s2)C(c2cccs2)C1C(=O)c1cc2ccccc2o1 (centres undefined) was read as RBX1-CUL1 inh inactive.
CN=C1CC=CC=C(/C(C)=N/Nc2ccccc2)C1=O was read as RBX1-CUL1 inh inactive.
`CCOc1ccc(/C=C/C(=O)C2=CC(Br)=CCC(=NC)C2=O)cc1` gave RBX1-CUL1 inh inactive.
COC(=O)c1cccc(-c2ccc(/C=C3/C(=O)NN(c4ccc(Br)cc4)C3=O)o2)c1 was read as RBX1-CUL1 inh inactive.
Screening COc1ccc(OC)c2c(OC)c3ccccc3c(OC)c12 returned RBX1-CUL1 inh 51.6.
For O=C1NN(c2cccc(Cl)c2)C(=O)/C1=C\c1ccc(-c2ccc(C(=O)O)c(Cl)c2)o1 the results were RBX1-CUL1 inh 44.
O=C1NC(=S)NC(=O)C1C(c1cccc(Br)c1)C1C(=O)NC(=S)NC1=O was read as RBX1-CUL1 inh inactive.
Screening Cc1ccc(CNc2ccc(C(=O)O)cc2C)cc1 returned RBX1-CUL1 inh inactive.
Screening CC(=O)c1c(O)ccc2ccc(=O)oc12 returned RBX1-CUL1 inh inactive.
`CCCN1C(=O)C(Cc2ccc(C)s2)=NC1=S` gave RBX1-CUL1 inh inactive.
Screening CCOc1cccc(C(=O)Nc2ccc3oc(-c4ccccc4F)nc3c2)c1 returned RBX1-CUL1 inh inactive.
Cc1ccc2oc(=O)n(CCOc3ccc(Br)cc3)c2c1 was read as RBX1-CUL1 inh inactive.
For O=C1CC(=O)c2sc3nc(-c4cccs4)cc(-c4ccc(F)cc4)c3c2N1 the results were RBX1-CUL1 inh 26.1.
For Nc1nc(N)c2[nH]c(SCc3nc4ccccc4c(=O)n3-c3ccccc3)nc2n1 the results were RBX1-CUL1 inh inactive.
`CCOc1ccc(-c2nn3c(-c4ccncc4)nnc3s2)cc1` gave RBX1-CUL1 inh inactive.
`Cc1ccsc1/C=C1/C(=O)NC(=S)N(c2cccc(Cl)c2Cl)C1=O` gave RBX1-CUL1 inh 54.
For CN(CC1CCN(CCc2ccccc2F)CC1)C(=O)C1CCCN(C(N)=O)C1 (centres undefined) the results were RBX1-CUL1 inh inactive.
Screening C=CCN1C(=O)S/C(=C/c2ccc(-c3cc(C(=O)O)ccc3C)o2)C1=O returned RBX1-CUL1 inh inactive.
